This is a sample that favours compounds with a hit; in the whole collection about 18% have one here.
DT40 TDP1 no CPT: qHTS for Inhibitors of human tyrosyl-DNA phosphodiesterase 1 (TDP1): qHTS in cells in absence of CPT. DT40 Tdp1-/- hTDP1 cells, no CPT, ATP luminescence, 48 h. Potency, µM (titrated, usually from 46.2 µM), without a hit: at the top dose activity change, negative = growth inhibition, actives largely listed as inhibitors. 420,000 tested, 15% active. AID 686978, 2013; also: potency is read from the fitted curve at half-maximal effect; nearly all actives have a fitted effect of over 55% in size
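Camptothecin absent (DMSO only). Human TDP1-complemented DT40 knockout cells, 400 cells/well, 37 °C for minimum 48 hr; ATP measured via CellTiter-Glo, 30 min dark incubation, luminescence.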
TDP1 cell CPT: growth inhibition of DT40 Tdp1-/-;hTDP1 cells with camptothecin (screen for TDP1 inhibitors) | Potency, µM (highest dose often 46.2 µM), for the others: at the top dose activity change, negative = growth inhibition, usual class: inhibitors | 420,000 tested, 12% active | chicken DT40 Tdp1-/-;hTDP1 cells + 20 nM CPT, ATP luminescence, 48 h; also: potency is read from the fitted curve at half-maximal effect; nearly all actives have a fitted effect of over 55% in size
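Chicken DT40 Tdp1-/- cells complemented with human TDP1, 400 cells/well, exposed to compounds plus 20 nM camptothecin for at least 48 h at 37 C; viability read as ATP content by CellTiter-Glo luminescence.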
LDHA inh: LDHA (human) enzyme inhibition; 480,000 tested, 0.15% active; activity change, % (values are at about 110 or 230 µM); purified LDHA, NADH/diaphorase-resazurin fluorescence; active compounds read low; AID 1347041; in the data active = activity change below about -30%; inconclusive = mostly about -25% to -30%;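 also: plate controls were DMSO wells for no effect and wells without enzyme for full effect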
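Resorufin fluorescence (ex540/em590), read at 0 and 20 min after diaphorase/resazurin addition, reports the NADH left after a 5 min room-temperature reaction of 2 nM human LDH5 with 0.06 mM NADH and 0.2 mM pyruvate.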
RORgamma inh: blocks mouse ROR gamma transcriptional activity. P51450. Drosophila S2 Gal4-RORgamma UAS-luciferase reporter, 20 h. Potency, µM (top dose mostly 53.6 µM), inactives show at the highest dose activity change, negative = inhibition, actives largely listed as inhibitors. 310,000 tested, 5.4% active. AID 2551; also: potency is read from the fitted curve at half-maximal effect; nearly all actives have a fitted effect of over 60% in size
Target sequence (P51450 whole entry, looked up, the tested form may be a part): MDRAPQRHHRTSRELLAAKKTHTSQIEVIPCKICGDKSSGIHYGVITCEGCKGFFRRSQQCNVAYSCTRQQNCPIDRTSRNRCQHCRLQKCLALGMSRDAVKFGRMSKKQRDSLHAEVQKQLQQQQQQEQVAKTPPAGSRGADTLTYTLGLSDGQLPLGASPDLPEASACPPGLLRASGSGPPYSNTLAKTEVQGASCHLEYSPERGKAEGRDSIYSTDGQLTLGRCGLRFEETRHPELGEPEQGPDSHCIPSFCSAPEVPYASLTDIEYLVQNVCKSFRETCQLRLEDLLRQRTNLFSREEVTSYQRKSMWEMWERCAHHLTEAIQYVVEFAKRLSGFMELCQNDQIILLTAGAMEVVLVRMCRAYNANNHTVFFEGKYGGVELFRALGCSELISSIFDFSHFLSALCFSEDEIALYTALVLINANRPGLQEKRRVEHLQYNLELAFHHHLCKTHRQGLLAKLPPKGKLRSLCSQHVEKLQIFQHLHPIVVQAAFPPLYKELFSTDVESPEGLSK
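Drosophila Schneider cells stably carrying a metallothionein-driven Gal4 DBD–ROR gamma fusion and a UAS-Photinus luciferase reporter were exposed to compound for 1 hr, then induced with copper sulfate (700 uM final) for 20 hr at ambient temperature before luminescence reading.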
IL-1B inflam inh: blocks inflammasome-driven IL-1 beta release. THP-1 LPS/ATP IL-1B secretion, AlphaLISA, 16 h; active compounds read low. activity change, % at 57.5 µM. 360,000 tested, 4.7% active. AID 743279; in the data active = activity change below about -50%; inconclusive = mostly about -30% to -49%
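Secreted IL-1B measured by AlphaLISA bead assay after 16 h compound exposure of THP-1 cells; compounds (final up to 57.5 uM) added 1 h before LPS (250 ng/mL) and ATP (1.25 mM) stimulation; lower signal means less secretion.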
Gal4-VP16 FLuc: inhibits Gal4-VP16 luciferase reporter, ROR gamma counter-screen; Drosophila S2 Gal4-VP16 UAS-luciferase, luminescence, 20 h; Potency, µM (titrated, usually from 53.6 µM), for the others: at the top dose activity, negative = inhibition, hits mostly inhibitors; 310,000 tested, 3.5% active;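 also: Gal4-VP16 expression switched on by copper sulfate through the metallothionein promoter; potency is read from the fitted curve at half-maximal effect; nearly all actives have a fitted effect of over 50% in size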
* = called active by the depositor. Unless noted, calls follow the shape of the dose curve; as a rule, active = well fitted curve in the direction sought with a large enough effect; inconclusive = small, poorly fitted or top-dose-only effect, or another doubt; inactive = no such curve, though single readings can be large; an effect the other way counts as inactive or inconclusive. Unless noted, % is scaled to controls: 0 for no effect and ±100 for the full control effect.

Screening CCNC(=S)Nc1ccc(Cl)c([N+](=O)[O-])c1 returned DT40 TDP1 no CPT inconclusive, TDP1 cell CPT -16%, LDHA inh -2, RORgamma inh -25%, IL-1B inflam inh -89* and Gal4-VP16 FLuc 11%.
CC(C)CCn1c(N)c(S(=O)(=O)c2cccs2)c2nc3ccccc3nc21 was read as DT40 TDP1 no CPT inconclusive, TDP1 cell CPT inconclusive, LDHA inh 16, RORgamma inh -5%, IL-1B inflam inh -88* and Gal4-VP16 FLuc inconclusive.
`COC(=O)c1c(C)[nH]c(C(=O)OC(C)C(=O)c2ccc(F)cc2F)c1C` (stereo not given) gave LDHA inh 0.
`Cc1cc(=O)c2ccccc2n1CC(=O)NCc1ccccc1` gave DT40 TDP1 no CPT inconclusive, TDP1 cell CPT 18µM*, LDHA inh 0, RORgamma inh inconclusive, IL-1B inflam inh 12 and Gal4-VP16 FLuc inconclusive.
For COC1C(CO)OC(n2c3c(Cl)cccc3c3c4c(c5c6cccc(Cl)c6[nH]c5c32)C(=O)NC4=O)C(O)C1O (stereo not given) the results were DT40 TDP1 no CPT 2.6µM*, TDP1 cell CPT 0.52µM*, LDHA inh 3 and IL-1B inflam inh -63*.
O=C(NC1CCCCC1)C(c1ccco1)N(C(=O)c1csnn1)C1CCCC1 (stereo not given) was read as DT40 TDP1 no CPT 16µM*, TDP1 cell CPT inconclusive, LDHA inh -7, RORgamma inh 7%, IL-1B inflam inh 0 and Gal4-VP16 FLuc -4%.
For CCOc1ccc(S(=O)(=O)N(CC)CC(=O)NCC2CCCO2)cc1 (stereo not given) the results were LDHA inh -12.
`CCOc1c2ccc(C(=O)NCC34CC5CC(CC(C5)C3)C4)cc2nn1CC` gave DT40 TDP1 no CPT 16µM*, TDP1 cell CPT 29µM*, LDHA inh 1, RORgamma inh inconclusive, IL-1B inflam inh inconclusive and Gal4-VP16 FLuc 11µM*.
`CCOC(=O)C1=C(C)N(C[C@@H]2CC[C@@H](Cc3ccc(-c4ccccc4)cc3)O2)C(=O)NC1c1ccc(-c2ccccc2)cc1` (stereo not given in full) gave DT40 TDP1 no CPT inconclusive, TDP1 cell CPT inconclusive, LDHA inh -1 and IL-1B inflam inh -3.
`Cn1c(CSCc2ccccc2)n[nH]c1=S` gave DT40 TDP1 no CPT -20%, TDP1 cell CPT 8%, LDHA inh -10, RORgamma inh 11µM*, IL-1B inflam inh 6 and Gal4-VP16 FLuc inconclusive.
Screening CCOc1ccc2nc(N3CCCC(C(=O)Nc4ccc(CC)cc4)C3)sc2c1 (stereo not given) returned DT40 TDP1 no CPT 10µM*, TDP1 cell CPT 16µM* and LDHA inh -1.
`COc1ccc(C2Oc3cc(OC)cc(OC)c3CC2O)cc1` (stereo not given) gave DT40 TDP1 no CPT 16µM*, TDP1 cell CPT inconclusive, RORgamma inh 19% and Gal4-VP16 FLuc 11%.
Screening CCCCN(C=O)c1c(CC)nc2c(OCCn3cccc3)cccn12 returned DT40 TDP1 no CPT 23µM*, TDP1 cell CPT inconclusive, LDHA inh -2 and IL-1B inflam inh -10.
Cc1cccc(Cn2c(=O)n(Cc3ccccc3)c(=O)c3sc4ccccc4c32)c1 was read as DT40 TDP1 no CPT 23µM*, TDP1 cell CPT inconclusive and LDHA inh -1.
Screening CCCC(=O)NC(=S)Nc1ccccc1N1CCOCC1 returned DT40 TDP1 no CPT inconclusive, TDP1 cell CPT inconclusive, LDHA inh 0, RORgamma inh 11µM*, IL-1B inflam inh 34 and Gal4-VP16 FLuc inconclusive.
Cc1ccc(C(=O)N(CCc2ccccc2)Cc2ccccc2)cc1S(=O)(=O)N1CCOCC1 was read as DT40 TDP1 no CPT 23µM*, TDP1 cell CPT 15µM*, LDHA inh 2 and IL-1B inflam inh -22.
Screening COc1ccccc1NC(=O)COC(=O)Cc1c[nH]c2ccccc12 returned DT40 TDP1 no CPT 3%, TDP1 cell CPT -26%, LDHA inh -4, RORgamma inh 19%, IL-1B inflam inh 29 and Gal4-VP16 FLuc 7%.
For CNC(=O)COc1ncnc2c(Cl)cc(Cl)cc12 the results were LDHA inh 3.
Screening COc1ccc(CCn2c(=N)c(C(=O)NCC3CCCO3)cc3c(=O)n4ccccc4nc32)cc1OC (stereo not given) returned DT40 TDP1 no CPT 2.9µM*, TDP1 cell CPT 7.3µM*, LDHA inh 0, RORgamma inh -4%, IL-1B inflam inh inconclusive and Gal4-VP16 FLuc -8%.
For COc1cc2[nH]cc(C(=O)NCc3ccccc3)c(=O)c2cc1OC the results were DT40 TDP1 no CPT 26µM*, TDP1 cell CPT inconclusive, LDHA inh -2, RORgamma inh 15%, IL-1B inflam inh -16 and Gal4-VP16 FLuc 2%.
`CCc1nc(SCC(=O)N2CCCC2)c2ccccc2n1` gave DT40 TDP1 no CPT -10%, TDP1 cell CPT -1%, LDHA inh -5, RORgamma inh 36%, IL-1B inflam inh -94* and Gal4-VP16 FLuc 5%.
For CCOc1ccc(OCC)c(NC(=O)CSc2nc3ccccc3c(=O)n2C)c1 the results were DT40 TDP1 no CPT 21µM*, TDP1 cell CPT 16µM*, LDHA inh 2, RORgamma inh -15%, IL-1B inflam inh 20 and Gal4-VP16 FLuc 20µM*.
Screening COc1cccc(CNC(=O)CSC2=Nc3ccccc3N=C(c3ccc(F)cc3)C2)c1 returned DT40 TDP1 no CPT inconclusive, TDP1 cell CPT 21µM* and LDHA inh -7.
CCOC(=O)c1ccc(NC(=O)c2cc3c(=O)n(C)c4ccccc4c3n2C)cc1 was read as DT40 TDP1 no CPT 0%, TDP1 cell CPT 25% and LDHA inh -8.
`CCOc1ccccc1NC(=O)c1cccc(NC(=O)c2ccco2)c1` gave DT40 TDP1 no CPT 1.6µM*, TDP1 cell CPT 1.5µM*, LDHA inh -6, RORgamma inh 18%, IL-1B inflam inh 5 and Gal4-VP16 FLuc -25%.
For O=c1[nH][nH]c2cc([N+](=O)[O-])ccc12 the results were DT40 TDP1 no CPT 3.7µM*, TDP1 cell CPT 3.7µM*, LDHA inh -2 and IL-1B inflam inh -6.
`COC(=O)C1=C(C)C(C(C)=O)(C(=O)OC)NC(C)=C1c1ccccc1Cl` (stereo not given) gave LDHA inh 12.
`CSc1ccc(CNC(=O)c2cccc(-c3ccc(S(=O)(=O)N4CCCCC4)cc3)c2)cc1` gave LDHA inh 0.

Compound activity from PubChem BioAssay.
